# About 83,000 compounds went through this panel and 20% of them were active in at least one assay; those are over-represented in the sample as a whole.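 48-hour exposure, single concentration, 96-well plates; percent growth endpoint where 0 means no net growth. Active: below 10.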 Activity calls are given as the source filed them.
# Test system: MDA-MB-468 breast
# Experiment: NCI-60 one-dose screen, 48 h (100 = growth as untreated, 0 = no growth, -100 = all killed)
# Conditions: 10 µM unless noted
row,SMILES,growth
1,COC(c1ccccc1)(c1ccccc1)c1ccccc1,113% (inactive)
2,CCN(CC)CCNC(=O)c1ccc(NC(C)=O)cc1,111% (inactive)
3,CCC(=O)N1C/C(=C/c2ccc(Cl)cc2)C(=O)/C(=C/c2ccc(Cl)cc2)C1,-84.5% (active)
4,O=C(Cc1ccc(/C=C/C(=O)c2ncc[nH]2)cc1)Nc1cc(C(F)(F)F)cc(C(F)(F)F)c1,65.3% (inactive)
5,CCCCCCCn1cc2c(NCCc3ccccc3)ncnc2n1,105% (inactive)
6,COc1ccc(C(O)c2ccccc2)cc1 (configuration not stated),3.29% (active)
7,O=C(COc1ccccc1)N1N=C(c2ccc(Cl)cc2)CC1c1c[nH]c2ccccc12 (configuration not stated),85.7% (inactive)
8,COC(=O)[C@]12CC[C@@H](C)[C@H](C)[C@@H]1C1=CC[C@@H]3[C@@]4(C)C(C=O)=C[C@@](C)(COC(C)=O)C4=CC[C@@]3(C)[C@]1(C)CC2,-3.02% (active)
9,NS(=O)(=O)c1ccc(C2C3=C(CCCC3=O)OC3=C2C(=O)c2ccccc2C3=O)cc1 (configuration not stated),-47.4% (active)
10,COC(=O)[C@]1(C)CCC[C@]2(C)c3ccc(C(C)C)cc3C(=O)[C@@H](Br)[C@@H]12,78.3% (inactive)
11,COc1c(Cl)cc(Cl)c2ccc(C=C3C(=O)N(C)C(=O)N(C)C3=O)nc12,107% (inactive)
12,CC(C)(C)n1cc(-c2ccnc(NCCCNS(=O)(=O)c3ccc(Cl)cc3)c2)c(-c2cccc(F)c2)n1,48.4% (inactive)
13,CCOC(=O)C1=C(C)N=C2SC=C(c3ccc(F)cc3)N2[C@H]1c1cn(-c2ccccc2)nc1-c1ccc(Cl)cc1,91.1% (inactive)
14,O=[N+]([O-])c1cc(C(F)(F)F)ccc1Sc1ccc(C(F)(F)F)cc1[N+](=O)[O-],-4.58% (active)
15,O=C(Nc1ncc(Cc2cccc(C(F)(F)F)c2)s1)c1ccc(-n2cnnn2)cc1,16.7% (inactive)
16,O=C(CCl)N(C1CCCCC1)C1CCCCC1,91.5% (inactive)
17,Nc1c(C(=O)Nc2ccnc3ccccc23)sc2nc3c(cc12)CN(Cc1ccccc1)CC3,44% (inactive)
18,CN1CCN(Cc2ccc(NC(=O)c3cncc(C#Cc4cnc(N)cc4C#N)c3)cc2C(F)(F)F)CC1,-4.22% (active)
19,CC(=O)c1nc(Nc2ccc(C)cc2)sc1C,93.1% (inactive)

row,SMILES,growth
1,O=C(CCN1CCCC1)Nc1ccc2c(Nc3ccccc3)c3ccccc3nc2c1,-14.9% (active)
2,COc1cnc2c(c1)C(=O)c1c-2n(CCCBr)c(=O)c2cc([N+](=O)[O-])ccc12,-15.8% (active)
3,Cc1cc(C)c2c(c1)N(C)c1ncnc(-n3cnc4cc(C)ccc43)c1CC2C (configuration not stated),6.16% (active)
4,Cc1ccc(S(=O)(=O)OC[C@@]2(C)CC[C@]3(C)CC[C@]4(C)C(=C3C2)C=C[C@@H]2[C@@]3(C)CCCNC(C)(C)[C@@H]3CC[C@]24C)cc1,-88.5% (active)
5,Cc1ccc(C(=O)c2ccc(CC(=O)NN3C(=O)c4ccccc4C3=O)n2C)cc1,93% (inactive)
6,Cc1cccc2c(=O)c3c(sc12)c(NCCCN)nc1ccccc13,-38.5% (active)
7,Cc1nn(-c2ccccc2)c2nc(N)c(C3=NCCO3)nc12,113% (inactive)
8,CCCCc1ccc(NC(=O)C(F)(F)F)cc1,109% (inactive)
9,O=C(Nc1ccccc1)c1ccco1,103% (inactive)
10,CC(C)(C)c1cc(Cl)c(O)c(CNCCO)c1,96.1% (inactive)
11,Cc1ccc(/C=C/c2c(C(=O)/C=C/c3ccc(C(F)(F)F)cc3)c(C)nc3ccccc23)cc1,-57.4% (active)
12,CC(C)[C@@]12C[C@@H](OC(=O)COC(=O)c3ccccc3)[C@@](C)(O1)[C@@H]1CC[C@@H](C)[C@H]1[C@@H]2OC(=O)/C=C/c1ccccc1,85.4% (inactive)
13,C=C1C(=O)O[C@H]2[C@H]1CC/C(COC(=O)c1cccnc1)=C\CC[C@@]1(C)O[C@@H]21,17.6% (inactive)
14,COc1cc(/C=N/Nc2ncc(-c3cc4cc5c(cc4o3)OCO5)s2)cc(OC)c1OC,25.2% (inactive)
15,NC(=O)c1cc(-c2ccc3ncnc(N4CCc5cc(F)c(Cl)cc54)c3c2)cnc1N,-35.3% (active)
16,CCCCN(CCCC)CCCO,106% (inactive)
17,COc1ccc(-c2nc3ncccn3c2-c2nc3ccc(Br)cc3[nH]2)cc1,75.6% (inactive)
18,Cc1cc(NS(=O)(=O)c2ccc(NC(=O)COc3ccc(-c4cc5ccccc5[nH]4)cc3)cc2)no1,-0.467% (active)
